Experimental data from PubChem BioAssay (NCI).
Compounds without any hit were thinned out: in the full panel of roughly 83,000, 20% have a hit.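 Results are percent growth after 48 hours of single-concentration exposure. 100 means growth as in untreated cells, lower positive values show inhibition; negative values down to -100 show cell death.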 A number with no mark means an inactive call. Calls of active or inactive are those of the source. How the source made its calls: active means growth percent below 10; inactive means the rest.

Key:
Experiment in all cases: NCI-60 one-dose screen, 48 h (100 = growth as untreated, 0 = no growth, -100 = all killed)
Conditions in all cases: 10 µM
NCI-H23 lung = tested on: NCI-H23 lung
NCI-H226 lung = tested on: NCI-H226 lung
NCI-H322M lung = tested on: NCI-H322M lung
NCI-H460 lung = tested on: NCI-H460 lung
HOP-92 NSCLC = tested on: HOP-92 NSCLC
A549/ATCC NSCLC = tested on: A549/ATCC NSCLC
COLO 205 colon = tested on: COLO 205 colon
DU-145 prostate = tested on: DU-145 prostate
K-562 leukemia = tested on: K-562 leukemia
MALME-3M melanoma = tested on: MALME-3M melanoma
MDA-MB-231 breast = tested on: MDA-MB-231 breast
RXF 393 renal = tested on: RXF 393 renal
SF-268 CNS = tested on: SF-268 CNS
SF-295 CNS = tested on: SF-295 CNS
SF-539 CNS = tested on: SF-539 CNS
UACC-257 melanoma = tested on: UACC-257 melanoma
786-0 renal = tested on: 786-0 renal
M14 melanoma = tested on: M14 melanoma
NCI-H522 lung = tested on: NCI-H522 lung

Compound | growth (NCI-H23 lung) | growth (NCI-H226 lung) [%] | growth (NCI-H322M lung) | growth (NCI-H460 lung) | growth (HOP-92 NSCLC) | growth (A549/ATCC NSCLC) [%] | growth (COLO 205 colon) | growth (DU-145 prostate) | growth (K-562 leukemia) | growth (MALME-3M melanoma) | growth (MDA-MB-231 breast) | growth (RXF 393 renal) | growth (SF-268 CNS) | growth (SF-295 CNS) | growth (SF-539 CNS) | growth (UACC-257 melanoma) | growth (786-0 renal) | growth (M14 melanoma) | growth (NCI-H522 lung)
COC(=O)c1cc2oc(/C=C3/SC(=S)N(N)C3=O)cc2n1Cc1ccccc1 | 58.4% | 57 | 39.4% | 40.5% | -69% (active) | 53.4 | 75% | 32.7% | 7.35% (active) | -69.9% (active) | 6.49% (active) | -19.1% (active) | 46.4% | 68% | 44.7% | 49.6% |  |  | 
Cc1cc(C)nc(NS(=O)(=O)c2ccc(Nc3nc4nc(NCc5ccccc5)nc(-c5ccc(O)cc5)c4c(=O)[nH]3)cc2)n1 | 31.6% | 31.9 | 10.2% | 16.4% | -11.1% (active) | 43.9 | 35.3% | 33% | 37.8% | -12.6% (active) | 29.2% | -1.77% (active) | 27.8% | 27.3% | 39.9% | 66.1% |  |  | 
C[C@]12CC[C@@H]3c4ccc(O)cc4CC[C@H]3[C@@H]1CC[C@@H]2NS(=O)(=O)c1ccc(C(F)(F)F)cc1 | 56.4% | 51.6 | 63.8% | 3.9% (active) |  | 23.5 | 9.34% (active) | 69.8% | 22.5% | 9.1% (active) | 67.2% | 22.9% | 57% | 30.9% | 78.1% | 73.6% | 57.4% | 36.6% | 
COc1ccc(Cl)cc1Nc1nc(C(F)(F)F)ccc1C(=O)N/N=C/c1cc(OC)c(OC)c(OC)c1 | 54.9% | 30.7 | 8.92% (active) | 21.4% | -12% (active) | 59.4 | 12.8% | 38.4% | 24.1% | -6.88% (active) | -5.79% (active) | -10.2% (active) | 8.43% (active) | 19.8% | 17.1% | 54.8% |  |  | 
CCC(c1ccc(OC)cc1)C(CC)c1ccc(O)c(CN2CCN(C)CC2)c1 (stereo not given) | 57.8% | 88.9 | 76.1% | 51.8% |  |  |  | 92.4% | 9.45% (active) | 6.2% (active) | 56.3% | 39.3% | 80.6% | 28.9% | 67.4% | -5.73% (active) | 57.6% |  | 61.9%
CCOC(=O)c1cocc1C(=O)O | 109% | 102 | 110% | 104% |  | 101 | 108% | 113% | 92.6% | 106% | 118% | 114% | 108% | 101% | 107% | 103% | 103% | 103% | 106%
CCOc1ccccc1/C=N\N=C\c1ccccc1O | 87.7% | 104 | 93.8% | 107% |  | 108 | 108% | 98.8% | 75.5% | 96.5% | 78.7% | 121% | 94.7% | 105% | 107% | 107% | 106% | 97.3% | 99.8%
CCCC1(CN2c3ccccc3Sc3ccc(Cl)cc32)CCN(CC)C1 (stereo not given) | 5.21% (active) | 32.4 | 25.5% | -100% (active) |  | 18.6 | -80.8% (active) | -32.3% (active) | -61.9% (active) | -61.5% (active) | -28.4% (active) | -33.7% (active) | 25.9% | -89.4% (active) | -7.27% (active) | 4.91% (active) | -95.7% (active) | -93.2% (active) | -75.2% (active)
COc1ccc(C(=O)CC(CC(=O)c2ccc(OC)cc2)c2c(C)nn(-c3ccccc3)c2Cl)cc1 | 90.7% | 92.8 | 96.5% | 97.5% |  | 95.1 | 117% | 110% |  | 92.4% | 90.9% | 98.4% | 101% | 92.2% |  | 118% | 86.3% | 90.5% | 79.4%
